# From ChEMBL document CHEMBL3988442, “University of Dundee, Small-Polar-MMV Screening Library” (2021)
# Screen size: about 48,000 compounds; about 13,000 (27%) showed an effect of 50% or more. The list shows a part of the results.
# Test system: Wolbachia pipientis
# Test: Anti-Wolbachia Cell-Based Screen
# Type: functional
# Design: scale not given: in the data most compounds retested in dose-response had high values
# Conditions: 5 µM
row,SMILES,Percent Effect [%]
1,Cc1cc(C)n(C2CN(C(=O)Cn3c(=O)c(C)nc4ccccc43)C2)n1,-1.32
2,COCCCNC(=O)Cc1cc(-c2ccc3c(c2)OCO3)on1,2.22
3,COCC(=O)NCc1cc(=O)n2c(n1)CN(Cc1ccncc1)CCC2,99.24
4,CNC(=O)COc1cccc(CNC(=O)c2c(C)noc2C(C)C)c1,111.4
5,Cc1ccc2c(C)c(C(=O)NCc3csc(N)n3)oc2c1,24.68
6,COc1cccc2c1OCC(C(=O)N1CCC(N3CCSCC3)CC1)C2 (centres undefined),-10.16
7,COCCN(Cc1ccc(F)cc1Cl)C(=O)c1cnn(C)c1C,-5.759
8,Cc1ccc(N2CC[C@H]3O[C@@H](C(=O)N4CCCCO4)CC[C@H]32)nn1.O=C(O)C(F)(F)F,113.9
9,Cc1cccc(CN2CC3(CCN(C(=O)C4CC4)CC3)OCC2=O)n1,113.2
10,Cc1ccc(-n2nnc(C(=O)Nc3cc(C)nn3C)c2C2CC2)cc1,-15.14
11,CN(c1ccncn1)C1CC2(CCN(C(=O)c3cccs3)C2)C1 (centres undefined),5.118
12,CCc1cc(C(=O)N2CCc3nc4c(C)csc4c(=O)n3CC2)on1,101.2
13,O=C(O)C(F)(F)F.O=C(O)C(F)(F)F.O=C(O)CN1CCC(F)(F)C2(CCN(c3ccccc3)C2)C1 (centres undefined),-5.23
14,CCCS(=O)(=O)N1CCN(c2cc(-n3cccc3)nc(C)n2)CC1,64.17
15,CC(=O)N1CCCCCC1C1CCN(Cc2nnc(C(C)(C)C)o2)CC1.Cl (centres undefined),-4.894
16,CSCC(=O)NC(Cc1ccc(C)cc1)c1ccccn1 (centres undefined),-0.4247
17,Cc1ccc(Cl)c(CN2CCC3(CC2)C(C(=O)O)CC(=O)N3C)c1F (centres undefined),1.712
18,COc1ccc(OC)c(-n2cnnc2CN)c1,-14.69
19,CCCN1CCC2(CC1)CN(C(=O)c1cccnc1)c1ccc(F)cc12.O=C(O)C(F)(F)F.O=C(O)C(F)(F)F,115.7
20,Cc1noc(C)c1-c1cnc(CC2CCN(C(=O)c3cc[nH]n3)C2)cn1 (centres undefined),-12.99
21,Cc1nn(CCC(=O)NC(C(=O)O)c2c(C)n[nH]c2C)c(C)c1C (centres undefined),9.182
22,Cc1nc(CCCNC(=O)Nc2ccc(F)cc2F)n[nH]1,105.4
23,Cc1ccc2c(c1)OCCCC2NCc1nnc2n1CCCCC2 (centres undefined),-3.349
24,CCN(C(c1cccnc1)c1ccc(F)c(F)c1)S(C)(=O)=O (centres undefined),5.552
25,Cc1cc2[nH]c(=O)c(=O)[nH]c2cc1S(=O)(=O)NC1CCCCC1,114.9

row,SMILES,Percent Effect [%]
1,Cn1cc(C(=O)N2CCCC(c3cnccn3)C2)cn1 (centres undefined),131
2,CN1CC(=O)N(c2ccccc2)Cc2c(NC3CC3)ncnc21,112.7
3,CNS(=O)(=O)CCNC(=O)[C@@]12CNC[C@@H]1CN(C1CCCC1)C2,-0.715
4,COc1ncc(-c2nccn2-c2ccccc2CN2CCOCC2)cn1,4.794
5,Cc1ccccc1-c1noc(C2CC(C(C)C)=NO2)n1 (centres undefined),10.38
6,CN(C)C(=O)N1CCN(CCCc2ccccc2)[C@H]2CS(=O)(=O)C[C@H]21,-9.893
7,COc1ccc2c(c1)CC(NCc1cccc(NC(C)=O)c1)CC2 (centres undefined),5.004
8,CCc1nnc2n1CCN(CC(=O)Nc1sccc1C#N)C2,8.043
9,CC(C)c1nnc(NC(=O)NCc2cccnc2NCCN(C)C)s1,-11.78
10,Cc1ccc(CN2CC3(CCN(C(=O)c4cscn4)C3)C2)s1.O=C(O)C(F)(F)F,-3.969
11,O=C(O)C(F)(F)F.O=C([C@H]1C[C@@H]2CCN(C3CCOCC3)C[C@@H]2O1)N1CCOCC1,-5.423
12,Cc1ccc(CNCCC(O)(c2nccn2C)C(F)(F)F)o1 (centres undefined),-16.77
13,CCN(CC)C(CNC(=O)c1ccc(S(C)(=O)=O)cc1)c1ccco1 (centres undefined),12.65
14,Cc1ccnc(C2(C)CCCN2S(=O)(=O)c2c(C)noc2C)n1 (centres undefined),125.2
15,CCN(CC(F)(F)F)C(=O)C1CCCN(Cc2ccccn2)C1 (centres undefined),10.59
16,COCCCN1CCC(N(Cc2noc(C)n2)C(C)=O)C1 (centres undefined),116.1
17,Cc1csc(CNc2nc3c(s2)c(C)nn3C)n1,-2.391
18,CN1CCc2ncc(CNC(=O)c3cccn3C)n2CC1.O=C(O)C(F)(F)F,-7.758
19,COc1ccc(C(=O)Nc2ccccc2-c2ccc(=O)n(C)n2)cc1,17.03
20,COc1cc(CN(C)C(=O)NCc2ccccn2)ccc1SC,-14.77
21,COCc1cc(O)nc(C2CCCN(Cc3cccc(Cl)c3Cl)C2)n1 (centres undefined),101.5
22,O=C(C1CCOCC1)N1CCCC1c1cncc(CN2CCCC2)n1 (centres undefined),74.28
23,CCN1CCN(C2CCN(Cc3nc(-c4ccoc4)no3)CC2)C1=O,-10.87
24,COc1cccc(-c2n[nH]c3c2CN(C(=O)c2oc(C)cc2C)CC3)c1,3.438
